# Hits are enriched below; roughly 3.7% of the tested compounds scored in any of these assays.
# BRCA1 expr act = qHTS Assay to Identify Small Molecule Activators of BRCA1 Expression | MCF7-BRCA1-FFLuc reporter, luminescence, 48 h; response scale: scaled: vehicle 0%, 10 µM genistein 100% | Potency, µM (doses to about 46.1 µM), inactives show at the top dose activation, hits mostly activators | hit rate 1.1% among 380,000; note: potency is the fitted concentration of half-maximal effect; nearly all actives have a fitted effect of over 80% in size
#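 48 h compound treatment of MCF7-BRCA1-FFLuc cells (phenol-red free MEM, 37 °C), then 15 min with luciferase substrate and luminescence imaging.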
# RGS4 inh = Inhibitors of Regulator of G Protein Signaling (RGS) 4: qHTS | Regulator of G-protein signaling 4 (Homo sapiens), P49798 | Transcreener GDP fluorescence polarization, RGS4-accelerated GTP hydrolysis | Potency, µM (titrated, usually from 114 µM), inactives show at the top dose activity change, negative = inhibition, most hits filed as inhibitors | hit rate 0.039% among 390,000 | AID 504845, 2011; note: potency is the fitted concentration of half-maximal effect; % is set by controls: 0 for no effect and ±100 for the full control effect; nearly all actives have a fitted effect of over 75% in size
# Target sequence (P49798 whole entry, looked up): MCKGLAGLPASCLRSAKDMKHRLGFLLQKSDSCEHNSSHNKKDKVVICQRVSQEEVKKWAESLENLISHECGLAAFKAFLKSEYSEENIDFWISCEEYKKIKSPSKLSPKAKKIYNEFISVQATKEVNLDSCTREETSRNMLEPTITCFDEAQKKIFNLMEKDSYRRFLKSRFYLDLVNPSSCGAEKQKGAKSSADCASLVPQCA
#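 MLSMR compounds (23 nl, pin-transferred) preincubated 10 min at room temperature with a 500nM (2x) first reagent, then RGS4 at 900nM (2x) plus Transcreener GDP mix added; fluorescence polarization (620/688 nm) read before and after 90 min at 30 °C.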
# DRD3 antagonist = qHTS of D3 Dopamine Receptor Antagonist: qHTS; D3R cells, DiscoveRx beta-arrestin luminescence, antagonist mode; active compounds read low; AID 652054, 2013; D(3) dopamine receptor (Homo sapiens), P35462; hit rate 2.5% among 360,000; max response, negative = inhibition, %; in the data active = max response below about -50%; inconclusive = no clear call, values can overlap the other calls; note: % is set by controls: 0 for no effect and ±100 for the full control effect
#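 Cells expressing the human receptor were seeded at 1500 cells/well, incubated overnight at 37 degrees C in 5% CO2, then exposed to library compounds with dopamine controls for 90 minutes at 37 degrees C before luminescent detection.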
# B2AR arrestin = qHTS assay of beta-arrestin-biased ligands of beta2-adrenergic receptor. beta-arrestin recruitment to beta2AR, cell-based reporter. Potency, µM (doses to about 46.1 µM), inactives show top-dose activation, most hits filed as activators. hit rate 0.02% among 330,000;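 note: potency is the fitted concentration of half-maximal effect; 0% = DMSO controls and full agonism = EC100 isoproterenol or metaproterenol; nearly all actives have a fitted effect of over 65% in size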
# Target sequence (P07550 whole entry, looked up): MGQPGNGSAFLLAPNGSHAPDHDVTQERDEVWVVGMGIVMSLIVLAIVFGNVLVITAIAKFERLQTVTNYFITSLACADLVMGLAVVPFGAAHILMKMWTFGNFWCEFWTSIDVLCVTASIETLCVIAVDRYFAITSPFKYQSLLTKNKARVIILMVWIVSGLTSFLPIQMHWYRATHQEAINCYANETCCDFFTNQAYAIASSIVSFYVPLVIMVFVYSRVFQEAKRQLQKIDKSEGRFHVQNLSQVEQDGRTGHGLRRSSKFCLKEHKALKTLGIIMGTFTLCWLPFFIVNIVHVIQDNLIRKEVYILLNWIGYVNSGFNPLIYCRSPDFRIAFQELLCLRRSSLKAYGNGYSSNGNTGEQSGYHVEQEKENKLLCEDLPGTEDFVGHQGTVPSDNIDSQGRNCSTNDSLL
# PTHR1 ag = qHTS for PTHR1 Agonists: Primary Screen | hit rate 0.075% among 410,000 | Parathyroid hormone/parathyroid hormone-related peptide receptor (Homo sapiens), Q03431 | Potency, µM (titrated, usually from 115 µM), for inactives: at the highest dose activation, most hits filed as activators | HEK293 GP2 PTHR1 cells, GloSensor cAMP luminescence, 1 h; note: potency is the fitted concentration of half-maximal effect; nearly all actives have a fitted effect of over 55% in size
#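 HEK-293-derived GP2 cells expressing PTHR1 and a GloSensor cAMP reporter, 3,000/well, plated overnight, given luciferin plus IBMX (each 0.5 mM as added) for 1 h at 37 °C, then compound for 1 h at 37 °C. Luminescence was read after 15 min at room temperature.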
# DRD3 agonist = qHTS of D3 Dopamine Receptor Agonist: qHTS. D3R DiscoveRx beta-arrestin cells, luminescence, 90 min. hit rate 0.58% among 410,000. max activation, %; in the data active = max activation above about 30%; note: 0% is about no effect
#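 Agonist-mode cell screen: cells plated at 1500/well and incubated overnight at 37 °C, then exposed to library compounds for 90 min at 37 °C. Detection reagent was added for 30–60 min at room temperature, and luminescence was read.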
# The depositor's hits bear a star; i = inactive; ? = inconclusive; . = no result shown; [ ] = dose if it differs, or a comment. Unless noted, calls come from the whole dose curve; as a rule, active = well fitted curve in the direction sought with a large enough effect; inconclusive = small, poorly fitted or top-dose-only effect, or another doubt; inactive = no such curve, though single readings can be large; an effect the other way counts as inactive or inconclusive.
SMILES,BRCA1 expr act,RGS4 inh,DRD3 antagonist,B2AR arrestin,PTHR1 ag,DRD3 agonist
COc1ccc(-c2csc(N3CCOCC3)n2)cc1OC,14µM*,-1%,21,0%,i,5
CCOc1ccc(C(=O)Nc2c(C(=O)Nc3ccccc3F)oc3ccccc23)cc1OCC,2%,9%,.,.,-11%,3
Cc1[nH]c2ccccc2c1C(=O)CSc1n[nH]c(N)n1,-17%,-26%,-10,0%,-21%,2
CC(C)N1CC=C2C(C#N)=C(N)C(C#N)(C#N)C(c3ccccc3)C2C1 (stereo not drawn),-21%,-5%,-77*,0%,i,0
CC1CCCCN1C(=O)COC(=O)c1n[nH]c2ccccc12 (stereo not drawn),10µM*,2%,18,-1%,i,3
Cc1ccccc1NC(=O)c1cc(S(=O)(=O)N2CCCCC2)ccc1N1CCOCC1,-5%,.,36,.,-18%,1
CC1CCN(c2c(NCC3CCC(C(=O)NCc4ccccc4)CC3)c(=O)c2=O)CC1 (stereo not drawn),-1%,-22%,-61*,-1%,-8%,1
CC(C)Cn1c(N)c(C(=O)COC(=O)/C=C/c2cccs2)c(=O)n(C)c1=O,-42%,0%,1,-1%,-23%,33*
CC(=O)c1ccc(N(CC(=O)NC2CCCC2)C(=O)CCC(=O)Nc2cc(C)on2)cc1,-6%,-4%,-26,0%,i,-8
COc1ccc(NC(=O)c2ccc(COc3ccccc3)o2)cc1,42%,-37%[56.9 µM],18,0%,-11%[57.5 µM],2
Cc1cc(C(=O)OCC(=O)Nc2c(F)cccc2F)c(C)n1-c1ccccc1,-10%,?,-18,0%,-47%,-5
CCOc1ccc(S(=O)(=O)N2CCN(C(=O)c3ccc(-n4cncn4)c([N+](=O)[O-])c3)CC2)cc1,-31%,-27%,0,-1%,i,5
Nc1c(S(=O)(=O)O)cc(Nc2ccc(Nc3nc(Cl)nc(Nc4ccc(S(=O)(=O)O)cc4)n3)c(S(=O)(=O)O)c2)c2c1C(=O)c1ccccc1C2=O,-10%,19µM*,.,.,.,.
CC(C)(C)C1CCC(=NNC(=O)C2COc3ccccc3O2)CC1 (stereo not drawn),4%,16%,-14,0%,64%,-6
O=C(Nc1nccs1)c1ncc(Cl)c(Cl)c1Cl,-12%,5%,-5,0%,-15%,-6
CC(=O)Nc1ccc(NC2=Nc3ccccc3N3C2=Nc2c(c(C)nn2-c2ccccc2)C3c2ccccc2)cc1 (stereo not drawn),-73%,6%,7,-2%,-2%[57.5 µM],34*
CCc1cc(-c2nnn(CCC3COCCO3)c2CC)cc(CC)c1-c1cn(CCc2c[nH]c3ccccc23)nn1 (stereo not drawn),-12%,.,-2,.,-43%,8
O=c1n(-c2ccccc2)c(=O)n2n1CCCC2,-1%,5%,?,0%,-32%[57.5 µM],42*
COc1ccccc1N1CCN(C(=O)CSc2nc3ccccc3nc2Cc2ccc(C)cc2)CC1,.,15%,.,.,-34%,34*
Cc1ccc(C)c(-c2cc(C(=O)Nc3nccs3)c3ccccc3n2)c1,-49%,-3%,5,0%,21%[57.5 µM],32*
Cn1c(SCC(=O)N/N=C/C=C/c2ccco2)nc2ccccc21,-22%,?,1,18µM*,i,1
CCCNC(=O)C1(C)CCN(Cc2cc(C(F)(F)F)ccc2Cl)C1 (stereo not drawn),-29%,.,-57*,.,i,-14
Cc1cc(C)c(C(O)c2ncc(-c3ccccc3C)[nH]2)c(C)c1 (stereo not drawn),-11%,.,-56*,.,-12%,-9
Cc1cccc(N2C(=O)CS(=O)(=O)C23C(=O)N(Cc2c(F)cccc2Cl)c2ccccc23)c1 (stereo not drawn),-13%,-18%,.,.,-10%,-11
O=C(c1ccc(COc2ccc(Cl)cc2)cc1)N1CCCCC1,3.2µM*,7%,13,0%,i,-4
SMILES,BRCA1 expr act,RGS4 inh,DRD3 antagonist,B2AR arrestin,PTHR1 ag,DRD3 agonist
COC(=O)[C@H](C)N(Cc1ccc(Cl)c(Cl)c1)S(=O)(=O)CCN1CCCC1,0%,6%,-68*,-1%,i,-73
COc1ccc(-c2oc3ccc(N4CCOCC4)cc3c2C#CCO)cc1,-43%,-15%,95,.,-19%,18
Cc1cccc(S(=O)(=O)NC(=O)C2(C)CCN2C(=O)Cc2ccc(Cl)cc2Cl)c1 (stereo not drawn),0%,.,25,.,-24%,3
O=c1oc2cc([N+](=O)[O-])ccc2nc1/C=C(\O)c1cccc(Br)c1,-9%,4%,-56*,-1%,i,15
O=C(NC1CCCCC1)C(c1ccnc2ccccc12)n1c(=O)c(-c2ccccc2)nc2ccccc21 (stereo not drawn),.,.,-68*,.,-10%,-17
S=C(Nc1cc(Cl)cc(Cl)c1)NC1CCN(Cc2ccccc2)CC1,-68%,-41%,-94*,-1%,i,-14
C=CCn1c(SCC(=O)c2cc(C)n(C(C)COC)c2C)nc2sc(C)c(C)c2c1=O (stereo not drawn),-40%,-43%,20,0%,?,60*
Cc1c(N=C2C=C(Br)C(=O)C(Br)=C2)c(=O)n(-c2ccccc2)n1C,-18%,?,4,1%,-25%,5
Cc1ccc(C(=O)O)c(C(=O)Nc2nc3ccccc3s2)c1,40%,-5%,10,0%,i,30*
CCCC/C(C)=N/NC(=O)CN(c1ccc(Br)cc1)S(=O)(=O)c1ccccc1,-7%,15%,-9,0%,i,-7
N#Cc1ccccc1NC(=O)c1cc(=O)c2ccccc2o1,8.9µM*,-18%,-8,-1%,-5%,-4
N[C@H](Cc1cnc[nH]1)C(=O)O,.,-5%[56.9 µM],.,.,.,.
CCOc1ccc(S(=O)(=O)N2CCN(S(=O)(=O)c3ccc(C(C)=O)cc3)CC2)cc1,14%,2%,-1,0%,-15%,3
N#CC(NC(=O)OCc1ccccc1)c1ccccc1 (stereo not drawn),-15%,6%,-54*,0%,-21%,-17
COc1ccc(N=Cc2cc(Cc3ccccc3Cl)cc([N+](=O)[O-])c2O)cc1OC,-44%,-31%,-96*,0%,-19%,-15
Cc1ccc(NC(=O)CC(C)S(=O)(=O)c2ccc3c(c2)NC(=O)CO3)c(C)c1 (stereo not drawn),.,-26%,.,.,i,0
O=C(CSCc1cnn(-c2ccccc2)c1-n1cccc1)Nc1ccc(F)cc1F,.,20%,.,.,-79%,-20
